Bioassay records: PubChem BioAssay, ICCB-Longwood Screening Facility, Harvard Medical School
Compounds with a hit are over-represented: about 1.4% of the library has one in this group of screens.
Mtb MenB inh = inhibitors of Mycobacterium tuberculosis MenB enzyme. P9WNP5. MenB enzyme assay, absorbance read-out. inhibition, % (concentration not given with the values). 100,000 compounds, 0.43% hits; in the data active = inhibition above about 21%, passing the limit was not always enough
Mtb MbtI inh = MbtI salicylate synthase inhibition. inhibition, % (no concentration beside the values). P9WFX0. 100,000 compounds, 0.89% hits. purified MbtI enzyme, fluorescence intensity read-out; in the data active = inhibition mostly above about 56%, no sharp cut-off; inactive = mostly below about 77%
PV pol inh = poliovirus RNA polymerase inhibition; P03300; % elongation, % (compound at 16.7 µg/mL); 150,000 compounds, 0.66% hits; poliovirus polymerase elongation, fluorescence polarization; hits give low values; in the data active = % elongation below about 90%
Target sequence (P03300 1749-2209 limits assumed): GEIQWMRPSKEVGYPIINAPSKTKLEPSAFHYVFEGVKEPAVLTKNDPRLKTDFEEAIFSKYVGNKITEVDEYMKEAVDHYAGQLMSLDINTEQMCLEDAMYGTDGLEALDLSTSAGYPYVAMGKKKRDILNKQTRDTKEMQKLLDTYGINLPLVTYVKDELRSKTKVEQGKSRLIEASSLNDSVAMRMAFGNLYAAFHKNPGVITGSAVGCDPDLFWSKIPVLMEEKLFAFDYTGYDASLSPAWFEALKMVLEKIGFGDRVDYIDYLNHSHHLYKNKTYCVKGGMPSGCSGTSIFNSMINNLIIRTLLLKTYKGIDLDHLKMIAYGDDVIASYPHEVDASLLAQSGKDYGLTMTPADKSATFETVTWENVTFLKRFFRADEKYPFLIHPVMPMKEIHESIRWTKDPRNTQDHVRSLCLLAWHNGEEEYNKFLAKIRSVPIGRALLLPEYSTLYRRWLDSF
Numbers without * were called inactive; . = no result given; ! = a repeat was not active.

SMILES	Mtb MenB inh	Mtb MbtI inh	PV pol inh
Cc1ccc(-n2c(C)nc3c(cnn3-c3ccccc3)c2=O)cc1	.	.	82*
CCCCCOc1ccc(C(=O)CCN2CCOCC2)cc1	-7	92*	103
Cc1ccc2[nH]cc(CCNS(C)(=O)=O)c2c1	26*	14	102
Clc1cc(Cl)c2nsnc2c1	-39	52	99
CCn1c(=NC(C)=O)sc2ccccc21	-5	26	102
COc1ccc(NS(=O)(=O)c2cccc3cccnc23)c(OC)c1	-18	-8	104
O=C(c1cc(C(F)(F)F)cc(C(F)(F)F)c1)N1CCN(Cc2ccc3c(c2)OCO3)CC1	16	8	104
CC(C)OCC(O)CN (stereo not given)	32*	-1	102
COC(=O)C(C(=O)OC)c1nc2ccccc2nc1Cl	4	-12	99
CC1=C(C)NC(=S)SC1	-20	97*	99
CNc1ccc(O)cc1	.	101*	59*
NC1=NN=C(c2ccc3c(c2)OCCO3)CS1	15	16	98
CCN(CC)CCNC(=O)c1cc2c(=O)[nH]c3ccc(C)cc3c2s1	.	.	99
COc1ccc(N2CC(=O)N(/N=C/c3ccccc3C(=O)O)C2=S)cc1	-26	.	100
CCOc1ccccc1C(=O)NCc1n[nH]c(=O)c2ccccc12	-13	-2	105
CN(CCC#N)CC1Cc2ccccc2O1 (stereo not given)	45*	-1	103
Cc1cccc(N2CCN(C(c3cc4cc5c(cc4[nH]c3=O)OCO5)c3nnnn3CC3CCCO3)CC2)c1C (stereo not given)	-5	9	102
O=C(c1ccc(N2CCCC2)c(NC(=S)NC2CCCC2)c1)N1CCCC1	-15	1	104
CCSc1nnc(Nc2ccccc2)s1	-35	9	103
S=c1[nH]c2ccccc2n1CCc1ccccc1	-57	81*	67*
CC(CN(C)Cc1ccccc1)OC(=O)c1cccs1 (stereo not given)	.	-5	.
CCCNC(=O)CSc1nnc(C)o1	-9	12	101
O=C(N1CCCC1)N1CCC(c2ccc3c(c2)OCO3)CC1	-26	-6	101
CCc1nn(CC(=O)NCc2ccc(C)cc2)c(=O)c2cc3occc3n12	.	.	72*
CN(C)c1ccc(NC(=S)c2ccccn2)cc1	-61	68*	103
SMILES	Mtb MenB inh	Mtb MbtI inh	PV pol inh
Oc1ccc(O)c(CN2CCCCCC2)c1	-19	101	101
CC(C)C(Sc1ccc2c(c1)OCCO2)C(=O)NC(N)=O (stereo not given)	10	7	102
O=C(Nc1ccccc1C(F)(F)F)NN1CCOCC1	-17	1	100
CCCNC(=O)N1c2ccc(F)cc2CCC1C (stereo not given)	-14	-3	103
CC1=C(/C=C/C(C)=C/C=C/C(C)=C\C(=O)O)C(C)(C)CCC1	50*!	-12	101
O=C(Oc1ccccc1-c1ccccc1)c1cncc(Br)c1	.	-35	101
Cc1ccc(C(N)=S)c(=O)[nH]1	-55	173	85*
NC(=O)/C=C/C(=O)Nc1ccccc1Cl	-60	100*	101
Cc1cccc(C(=O)N2CCOCC2)c1	-2	.	102
CC1CCN(C(=O)CN(CCc2ccccc2)S(C)(=O)=O)CC1	-40	-8	106
COc1ccc(NC(=O)Nc2cn(CC(C)C)c(=O)c3ccccc23)c(OC)c1	.	.	94
O=C1CN(C(=O)CSc2ncc(C(F)(F)F)cc2Cl)c2ccccc2N1	-8	5	99
O=C(Cc1ccccc1)Nc1sc2c(c1C(=O)Nc1ccc(Cl)cc1)CCCC2	.	.	71*
Cc1nc(-c2c(C)[nH]c3ccccc23)cs1	9	87*	89*
CCOC(=O)c1c(NC(=O)COc2ccc(C(C)(C)C)cc2)sc2c1CCCC2	.	.	104
CN(C)c1nc(Nc2ccccc2)nc(N(C)C)n1	34	5	99
Cc1c(Cl)cccc1N1C(=O)CC(Sc2nnnn2-c2ccccc2)C1=O (stereo not given)	-34	98*	104
CC1Cc2cc(-c3nn(-c4ccccc4)cc3/C=c3\sc4nc(-c5cccs5)nn4c3=O)ccc2O1 (stereo not given)	2	-4	103
NS(=O)(=O)c1ccc(NC(=O)CCC(=O)Nc2ccc(S(N)(=O)=O)cc2)cc1	-20	6	102
CCC(C)NC(N)=O (stereo not given)	-13	10	102
NC(=O)C1CCN(C(c2ccccc2)c2nnnn2Cc2ccccc2)CC1 (stereo not given)	-18	-8	101
Cc1ccc(/C=C2/C(=O)/C(=C/c3ccc(C)o3)C3CCC2N3C)o1	-138	58	71
Clc1nc(Cl)nc(Nc2ccccc2)n1	-3	.	87*
CN(C(=O)NC(=O)Nc1ccc(C=C(C#N)C#N)cc1)S(C)(=O)=O	-116	7	95
O=C(CSCc1ccccc1)NCc1ccccc1	-9	-2	111
SMILES	Mtb MenB inh	Mtb MbtI inh	PV pol inh
Cc1cc2cc(CNC(=O)C3CCCCC3)ccc2n1C	-21	-10	104
COC(=O)CN(C)c1nnc(N)s1	-5	96*	91
CCCNC(=O)CSc1n[nH]c(=S)s1	-23	57*	101
NCCN1C(=O)C2C3c4ccccc4C(c4ccccc43)C2C1=O (stereo not given)	0	-6	103
COc1ccc(C(=O)N2CC(C)CC(C)C2)cc1 (stereo not given)	-5	-5	100
Cc1csc2nc(COC(=O)CSc3ccccc3)cc(=O)n12	-27	-162	105
COC(=O)c1c(NC(=S)Nn2cnnc2)sc2c1CCC(C)C2 (stereo not given)	-15	85*	99
CCN1CCCC1CNc1ncnc2c1cnn2-c1ccc(C)cc1 (stereo not given)	-22	118	101
CC(C)CNC(=O)C1CCN(S(=O)(=O)c2ccc(-n3cnnn3)cc2)CC1	-46	-12	102
CC(NS(=O)(=O)c1ccc(Br)cc1)C(=O)NCc1ccco1 (stereo not given)	37*	12	100
O=C(CSc1nnc(-c2ccc(Cl)cc2Cl)n1Cc1ccco1)c1ccc[nH]1	44*	18	110
CC(=O)n1c(SCC(=O)NC2=NN=C(c3ccc(C)cc3)CS2)nc2ccccc21	8	4	104
Cc1ccc(/C=C/C(=O)N2CCN(C(c3ccccc3)c3ccccc3)CC2)o1	-13	-9	102
S=c1[nH]n(Cc2ccccc2)c(=NCc2ccccc2)s1	.	65*	95
CSc1ccc(C=C2C(=O)c3ccccc3C2=O)cc1	.	24	103
NC(=O)c1cnn(-c2ccc(S(N)(=O)=O)cc2)c1NC(=O)c1c(F)cccc1F	-9	13	99
N#Cc1ccc(C=Nc2ccc(C(N)=O)cc2)cc1	-20	-7	103
Cc1ccc(C(=O)CSc2ncn[nH]2)c(C)c1	-2	70*	101
O=C(Cn1cnc2ccccc2c1=O)N1CCCCCC1	33*	5	100
CC(C)c1nnc(SCC(=O)Nc2ccc(Cl)cc2)n1N	3	89*	104
COc1ccc(F)cc1S(=O)(=O)Nc1cccc(-c2ccc(N3CCCCCC3)nn2)c1	.	.	110
CC(C)[C@@H](C(=O)O)N1Cc2ccccc2C1=O	8	-8	102
Nc1ccc(O)cn1	-18	106	100
CCOC(=O)N1CCN(Cc2ccc(Cl)cc2)CC1	-1	-5	102
